Bioassay records from PubChem BioAssay.
In the library only some 1.5% were active in any assay of this set; here they are far more common.
RAD52 inh: RAD52 DNA annealing inhibitors, primary screen, biochemical, FRET, single point, set 2. AID 651710, 2012. DNA repair protein RAD52 homolog (Homo sapiens), P43351. recombinant RAD52 DNA annealing, FRET fluorescence. actives 0.46% (n = 360,000). inhibition, % at 18.7 µM;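 active = every replicate showing at least 50% inhibition; inconclusive = mean inhibition at least 50% but not in every replicate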
PvdQ inh: P. aeruginosa PvdQ acylase inhibitors, primary screen, biochemical, fluorescence, plate reader and imaging, single point | PvdQ acylase [Pseudomonas aeruginosa LESB58] | purified PvdQ acylase | inhibition, % at 10 µM | actives 0.063% (n = 340,000) | AID 488965, 2010; in the data active = inhibition above about 30%, passing the limit was not always enough; inconclusive = no clear call, values can overlap the other calls;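 also: 0% = vehicle neutral wells and 100% = reference inhibitor wells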
RAD54 inh: inhibitors of human RAD54 branch migration, primary screen, biochemical, fluorescence, single point; RAD54 Holliday junction branch migration, FAM/BHQ fluorescence; inhibition, % at 10.4 µM; AID 602329, 2012; DNA repair and recombination protein RAD54-like (Homo sapiens), Q92698; actives 0.14% (n = 360,000);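 active = mean normalized replicate activity at least 40 and at least half of replicates scoring 40 or more; inconclusive = only one of the two criteria met; inactive = mean below 40 and under half of replicates reaching 40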;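 also: 0% = median of neutral control wells and 100% = median of positive control wells; inhibitors cause a drop in the FAM fluorescence signal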
N-glyco inh: increase of ERlucT glycosylation luciferase signal, primary screen, N-linked glycosylation inhibitor project, D54 ERlucT cells, luminescence, set 2. D54 ERlucT glycosylation luciferase reporter, 24 h; percent of 100 nM tunicamycin response. reporter increase, % at 12.5 µM. actives 0.23% (n = 360,000);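 active = mean luciferase reporter signal, scaled so untreated is 0 and the glycosylation-blocking control 100, at or above a set limit in every replicate; inconclusive = mean reaches the limit but not every replicate does; inactive = mean below the limit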;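 also: luciferase carries N-glycosylation sites so blocking glycosylation raises the light; 0% = median of neutral control wells and 100% = median of 100 nM tunicamycin wells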
dFosB activator: activators of delta FosB homodimer, primary screen, biochemical, fluorescence polarization, TAMRA-CDK5 oligo, single point. Protein FosB (Mus musculus), P13346. purified delta FosB; percent of positive-control signal above neutral wells. activation, % at 25 µM. actives 0.99% (n = 340,000);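 active = mean activation above about 17%, with every replicate also reaching it, limit read from the data, passing the limit was not always enough; inconclusive = only one of the two conditions met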
F508del corr: F508del CFTR correction, initial screen, CFBE line, single point. CFBE cells, YFP halide quenching; stimulated with forskolin plus potentiator P3; % fluorescence drop versus neutral controls. activity (quench increase), % at 7.58 µM. actives 0.36% (n = 350,000). AID 720511, 2013;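 active = mean added fluorescence quench of at least 8% versus neutral control, with both replicates also reaching 8%; inconclusive = only one of the mean or replicate conditions met; inactive = mean below 8% and not both replicates reaching 8%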;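 also: cells transiently co-express mutant CFTR-F508del with the halide-sensitive YFP; corrector assay measuring rescue of mutant channel to the surface after 24 h compound exposure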
* hit, by the source's call; i = inactive; ? = inconclusive; · = no result given.

SMILES | RAD52 inh | PvdQ inh | RAD54 inh | N-glyco inh | dFosB activator | F508del corr
Cc1ccc(C)c(NC(=O)CCC(=O)N/N=C/c2cc([N+](=O)[O-])ccc2O)c1 | -12 | 14 | -4 | 2 | -4 | 9.9*
CCCNC(=O)C[C@H]1CC[C@@H]2[C@H](COC[C@@H](O)CN2C(=O)Nc2ccc3c(c2)OCO3)O1 | -8 | · | 1 | · | · | -1
COc1ccc(NC(=O)N2CCCCN3[C@H](CO)[C@@H](c4ccc(-c5ccccc5F)cc4)[C@@H]3C2)cc1 | 56* | · | 7 | · | · | 2
C[C@H](CO)N1C[C@H](C)[C@@H](CN(C)C(=O)C2CCOCC2)Oc2ncc(C#CC(C)(C)O)cc2C1=O | 9 | · | -4 | · | · | 0
CO[C@H]1CN(C)C(=O)c2ccc(NS(C)(=O)=O)cc2OC[C@@H](C)N(CCC(F)(F)F)C[C@@H]1C | 18 | · | -16 | · | · | 0
CNc1nc(N/N=C/c2cc([N+](=O)[O-])ccc2F)nc(Nc2ccccc2)n1 | -13 | 0 | -4 | 0 | 94* | 0
CCN(C(=O)COC(=O)c1cc(-c2ccccc2)nc2c1c(C)nn2-c1ccc(C)cc1)C1CCS(=O)(=O)C1 (stereo unspecified) | -8 | 7 | · | 3 | -5 | 8.2*
CCn1c2ccccc2c2cc(NC(=O)CNCc3ccccc3OC)ccc21 | 10 | -14 | -6 | 29* | -9 | 3
COc1ccc(C(=O)N2C[C@H]3[C@@H](c4ccccc42)[C@H](CO)N3C(=O)c2ccc(F)cc2)cc1 | -14 | · | 0 | · | · | 0
CCNC(=O)Nc1nc2ccccc2s1 | 1 | -14 | · | -1 | 0 | -2
COCCSc1nc(N)c(NC(=O)c2ccc(OC)cc2)c(=O)[nH]1 | -16 | -15 | · | 3 | -4 | 0
C[C@H]1CN([C@@H](C)CO)C(=O)c2cc(C#Cc3ccccc3F)cnc2O[C@@H]1CN(C)C(=O)Cc1cccnc1 | 6 | · | -8 | · | · | 1
N#CCn1c(C2CCCCC2)nc2ccccc2c1=O | · | 35* | 2 | -1 | -4 | ·
Cc1cc(C)c2nc(N(CCCN(C)C)C(=O)c3ccc4c(c3)OCCO4)sc2c1 | 44 | 7 | 17 | -4 | 31* | -1
C[C@@H]1CN([C@@H](C)CO)C(=O)Cc2cc(N(C)C)ccc2O[C@@H]1CN(C)Cc1ccccc1 | -8 | · | -1 | · | · | 10*
CCCc1nc2ccccc2c(NC(=O)CN(CC)CC)c1CC | -26 | -1 | · | 2 | -6 | 3
COc1ccc(Oc2ccc(/C=C/C(=O)c3cccc(OC)c3)cc2[N+](=O)[O-])cc1 | -8 | -9 | 4 | 50* | -1 | 2
O=C(NCc1ccccc1)C(c1ccc(-c2ccccc2)cc1)n1c(=O)c(-c2cc3ccccc3[nH]2)nc2ccccc21 (stereo unspecified) | -24 | · | · | · | · | 10*
O=C(CCN1CCCCC1)NCC[C@H]1CC[C@H](NC(=O)Nc2ccc(Cl)cc2)[C@@H](CO)O1 | 18 | · | -9 | · | · | 0
COc1ccc(NC(=O)C2CC(=O)N/C(=N/N=C/c3ccco3)S2)cc1 (stereo unspecified) | -11 | · | 7 | -1 | · | 0
CC(=O)N1[C@@H]2c3ccc(-c4ccccc4)c(=O)n3C[C@H]1[C@H](CO)[C@H]2C(=O)N1CCCCC1 | 63* | · | 3 | · | · | 2
C[C@H](CO)N1C[C@H](C)[C@H](CN(C)S(=O)(=O)c2cccs2)OCCCC[C@H](C)Oc2ccc(NC(=O)c3ccncc3)cc2C1=O | -17 | · | -8 | · | · | 0
CN(CC(=O)Nc1cccc(S(=O)(=O)N2CCCC2)c1)CC(=O)Nc1ccc(F)c(F)c1F | -15 | 10 | -2 | 2 | -10 | 19*
C[C@@H]1CN([C@H](C)CO)C(=O)c2cccc(NC(=O)c3cnccn3)c2O[C@H]1CN(C)Cc1ccc2c(c1)OCO2 | -17 | · | -12 | · | · | -1
O=C(C[C@H]1C=C[C@@H](NC(=O)Nc2cccc(F)c2)[C@@H](CO)O1)NCC1CC1 | 0 | · | -10 | · | · | 1
